# Publication PMC11006913
# Biological target: MSX2 (Homo sapiens, UniProt P35548 130-214, F161Y)
# Assay: PBM; 200 nM protein, PBS
# Details: dsDNA, one strand shown
# Sequence of MSX2 (P35548 130-214 F161Y): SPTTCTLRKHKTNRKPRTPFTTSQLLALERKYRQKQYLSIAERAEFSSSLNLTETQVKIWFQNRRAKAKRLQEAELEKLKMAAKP
row,Sequence,binding signal
1,CGGGCTTC,"9.35 upbm affinity estimate (log intensity, higher = more binding, comparable within an allelic series)"
2,CGAGGCAC,"9.56 upbm affinity estimate (log intensity, higher = more binding, comparable within an allelic series)"

# Biological target: VAX1 (Homo sapiens, UniProt Q5SQQ9 86-172, T142I)
# Sequence (Q5SQQ9 86-172 T142I): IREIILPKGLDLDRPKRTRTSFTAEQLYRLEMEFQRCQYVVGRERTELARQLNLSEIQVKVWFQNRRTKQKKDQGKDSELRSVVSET
# Assay: PBM; 200 nM protein, PBS
# Details: dsDNA, one strand shown
row,Sequence,binding signal
1,TAATGACA,"12.7 upbm affinity estimate (log intensity, higher = more binding, comparable within an allelic series)"
2,TCCCAGGA,"7.36 upbm affinity estimate (log intensity, higher = more binding, comparable within an allelic series)"
3,TAATGATA,"12.5 upbm affinity estimate (log intensity, higher = more binding, comparable within an allelic series)"
4,ACCGCCGG,"7.48 upbm affinity estimate (log intensity, higher = more binding, comparable within an allelic series)"
5,TTAATGAA,"12.4 upbm affinity estimate (log intensity, higher = more binding, comparable within an allelic series)"
6,CCTAATGA,"13 upbm affinity estimate (log intensity, higher = more binding, comparable within an allelic series)"
7,CAGACCCC,"7.15 upbm affinity estimate (log intensity, higher = more binding, comparable within an allelic series)"
8,ATAATGAT,"12.3 upbm affinity estimate (log intensity, higher = more binding, comparable within an allelic series)"
9,GGTAATGA,"12.6 upbm affinity estimate (log intensity, higher = more binding, comparable within an allelic series)"
10,CATCATTA,"12.8 upbm affinity estimate (log intensity, higher = more binding, comparable within an allelic series)"
11,ATAATGAC,"12.5 upbm affinity estimate (log intensity, higher = more binding, comparable within an allelic series)"
12,GATAATGA,"12.7 upbm affinity estimate (log intensity, higher = more binding, comparable within an allelic series)"

# Biological target: T1, PAX4 (Homo sapiens, UniProt O43316 9-242, R227W)
# T1 sequence: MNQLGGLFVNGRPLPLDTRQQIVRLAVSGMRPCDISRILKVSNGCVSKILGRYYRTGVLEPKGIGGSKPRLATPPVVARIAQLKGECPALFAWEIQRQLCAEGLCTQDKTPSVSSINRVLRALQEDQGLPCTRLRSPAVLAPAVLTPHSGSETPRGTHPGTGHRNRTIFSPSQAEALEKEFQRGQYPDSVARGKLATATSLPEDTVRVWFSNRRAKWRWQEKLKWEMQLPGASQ
# Assay: PBM; 200 nM protein, PBS
# Details: dsDNA, one strand shown
row,Sequence,binding signal
1,AGGGGGGG,"9.07 upbm affinity estimate (log intensity, higher = more binding, comparable within an allelic series)"
2,GTGGGGGA,"9.48 upbm affinity estimate (log intensity, higher = more binding, comparable within an allelic series)"
3,GATAATGA,"10.6 upbm affinity estimate (log intensity, higher = more binding, comparable within an allelic series)"
4,CGGGCTTC,"9.24 upbm affinity estimate (log intensity, higher = more binding, comparable within an allelic series)"

# Biological target: HOXA2 (Homo sapiens, UniProt O43364 129-215, Y150S)
# Sequence (O43364 129-215 Y150S): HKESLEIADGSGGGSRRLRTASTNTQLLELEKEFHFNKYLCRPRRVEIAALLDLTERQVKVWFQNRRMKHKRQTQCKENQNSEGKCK
# Assay: PBM; 200 nM protein, PBS
# Details: dsDNA, one strand shown
row,Sequence,binding signal
1,TAATGACA,"11 upbm affinity estimate (log intensity, higher = more binding, comparable within an allelic series)"
2,CGCCGGGC,"10.4 upbm affinity estimate (log intensity, higher = more binding, comparable within an allelic series)"
3,CTGGCGGC,"10.5 upbm affinity estimate (log intensity, higher = more binding, comparable within an allelic series)"
4,TAATGATA,"11 upbm affinity estimate (log intensity, higher = more binding, comparable within an allelic series)"
5,ACCGCCGG,"10.4 upbm affinity estimate (log intensity, higher = more binding, comparable within an allelic series)"
6,TTAATGAA,"10.8 upbm affinity estimate (log intensity, higher = more binding, comparable within an allelic series)"
7,CCTAATGA,"10.7 upbm affinity estimate (log intensity, higher = more binding, comparable within an allelic series)"
8,ATAATGAT,"10.9 upbm affinity estimate (log intensity, higher = more binding, comparable within an allelic series)"
9,GGTAATGA,"10.8 upbm affinity estimate (log intensity, higher = more binding, comparable within an allelic series)"
10,CATAATGA,"11 upbm affinity estimate (log intensity, higher = more binding, comparable within an allelic series)"
11,CATCATTA,"11 upbm affinity estimate (log intensity, higher = more binding, comparable within an allelic series)"
12,TATAATGA,"10.9 upbm affinity estimate (log intensity, higher = more binding, comparable within an allelic series)"
13,ATAATGAC,"10.8 upbm affinity estimate (log intensity, higher = more binding, comparable within an allelic series)"
14,GATAATGA,"10.9 upbm affinity estimate (log intensity, higher = more binding, comparable within an allelic series)"

# Biological target: HOXA7 (Homo sapiens, UniProt P31268 116-202, W177C)
# Sequence (P31268 116-202 W177C): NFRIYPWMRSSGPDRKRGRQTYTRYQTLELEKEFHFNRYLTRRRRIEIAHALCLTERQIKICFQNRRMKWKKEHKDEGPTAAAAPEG
# Assay: PBM; 200 nM protein, PBS
# Details: dsDNA, one strand shown
row,Sequence,binding signal
1,TAATGACA,"8.98 upbm affinity estimate (log intensity, higher = more binding, comparable within an allelic series)"
2,CTGGCGGC,"8.35 upbm affinity estimate (log intensity, higher = more binding, comparable within an allelic series)"
3,CAGACCCC,"8.53 upbm affinity estimate (log intensity, higher = more binding, comparable within an allelic series)"
4,GTGGGGGA,"8.55 upbm affinity estimate (log intensity, higher = more binding, comparable within an allelic series)"
5,ATAATGAC,"8.74 upbm affinity estimate (log intensity, higher = more binding, comparable within an allelic series)"
6,CGGCAGAG,"8.39 upbm affinity estimate (log intensity, higher = more binding, comparable within an allelic series)"
7,ACCGTGGG,"8.44 upbm affinity estimate (log intensity, higher = more binding, comparable within an allelic series)"
8,ACCGTGCC,"8.5 upbm affinity estimate (log intensity, higher = more binding, comparable within an allelic series)"

# Biological target: ALX1 (Homo sapiens, UniProt Q15699 118-204)
# Sequence (Q15699 118-204): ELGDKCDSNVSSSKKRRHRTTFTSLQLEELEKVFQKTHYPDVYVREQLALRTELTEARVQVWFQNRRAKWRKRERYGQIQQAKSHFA
# Assay: PBM; 200 nM protein, PBS
# Details: dsDNA, one strand shown
row,Sequence,binding signal
1,ATTAATCA,"12 upbm affinity estimate (log intensity, higher = more binding, comparable within an allelic series)"
2,TTAATGAA,"11.5 upbm affinity estimate (log intensity, higher = more binding, comparable within an allelic series)"
3,GTGGGGGA,"6.29 upbm affinity estimate (log intensity, higher = more binding, comparable within an allelic series)"
4,GGCCCCCA,"6.65 upbm affinity estimate (log intensity, higher = more binding, comparable within an allelic series)"
